Holding throughout (experiment): NCI-60 one-dose screen, 48 h (100 = growth as untreated, 0 = no growth, -100 = all killed)
Common to all, as to details: 10 µM unless noted

Assay [1] has as its system EKVX NSCLC.
Assay [2] relates to SN12C renal.
Assay [3] deals with UO-31 renal.
Assay [4] relates to TK-10 renal.
In assay [5] the test system is ACHN renal.
For assay [6], the system named is CAKI-1 renal.
For assay [7], the system named is A498 renal.
The test system of assay [8] is MOLT-4 leukemia.
In assay [9] the test system is SR leukemia.
Assay [10] concerns RPMI-8226 leukemia.
Assay [11] has as its system OVCAR-8 ovarian.
In assay [12] the test system is OVCAR-5 ovarian.
Assay [13] deals with OVCAR-4 ovarian.
Assay [14] relates to SK-OV-3 ovarian.
The subject of assay [15] is IGROV1 ovarian.
In assay [16] the test system is OVCAR-3 ovarian.
The test system of assay [17] is HS 578T breast.
Assay [18] deals with NCI/ADR-RES ovarian.
The test system of assay [19] is T-47D breast.
The test system of assay [20] is CCRF-CEM leukemia.

Molecules are shown by their SMILES. About 83,000 compounds went through this panel and 20% of them were active in at least one assay; those are over-represented in the sample as a whole.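 Step 1: grow cells in 96-well plates. Step 2: add test compound at a single concentration. Step 3: incubate 48 h. Step 4: record percent growth.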 Values without a mark were called inactive. Active and inactive are the calls of the source. How the source made its calls: active means growth percent below 10; inactive means the rest.

In the case of `Nc1c(C(=O)Nc2ccc(Cl)cc2)sc2nc(-c3cnccn3)cc(-c3cccs3)c12`, the growth was 71.7% in assay [1]; 66.6% in [2]; 67.7% in [3]; 118% in assay [4]; 17% in [5]; -6.36% (active) in [6]. For the same compound, the growth in assay [7] is 82.3%; in assay [8] it was 70.1%; in assay [9], 40.7%; in [10], 85.1%; in assay [11], 48.1%; in assay [12], 66.2%. In addition, the growth in assay [13] was 61.3%; in assay [14], 74.1%; in assay [15] it was 74.2%; in [16], 62.7%; in assay [17] it was 47.1%; in assay [18] it was 68.3%. In addition, the growth in assay [19] is 96.7%.

Regarding `COc1cc(/C=C/C(=O)c2cc(OC)c(OC)c(OC)c2)ccc1OCc1ccccc1`, the growth is 51.6% in [1]; 69.7% in assay [2]; 45.5% in assay [3]; 153% in assay [4]; 60% in [5]; 42% in assay [6]. Also, the growth in [20] was 4.39% (active); in assay [8], 26.2%; in [9] it was 6.67% (active); in assay [11] it was 16.8%; in [12], 47%; in assay [13] it was 41.2%. Besides, the growth is 88.1% in assay [14]; 35.3% in [15]; 26% in assay [16]; 88.9% in assay [17]; 14.4% in assay [18]; 41.8% in [19].

For the compound `O=C(N/N=C/c1ccco1)c1[nH]c2ccc(Br)cc2c1-c1ccccc1`, the growth is 37.9% in assay [1]; 38.1% in [2]; 38.6% in [3]; 98.7% in [4]; 29.3% in assay [5]; 30.3% in [6]. For the same compound, the growth in assay [20] is 15.6%; in assay [8], 15.8%; in assay [9] it was 11.2%; in assay [10], 8.9% (active); in [11], 5.2% (active); in [12] it was 36.7%. Moreover, the growth was 58.5% in assay [13]; 36.1% in assay [14]; 18.5% in [15]; 21.5% in assay [16]; 31.6% in assay [17]; 20.5% in [18]. In addition, the growth in assay [19] is 60.7%.

`COC1CCN(Cc2ccc3c(NNC(=O)c4cnccn4)nc4cc(F)ccc4n23)C1` (configuration not stated): the growth in assay [1] was 29.9%; in assay [2], 24.1%; in assay [3] it was 18.6%; in assay [4] it was 40.8%; in [5], 14.1%; in [6] it was 16.8%. The growth in [7] was 30.6%; in assay [20], 1.87% (active); in [9], 1.51% (active); in [10], 20.2%; in assay [11], 14.4%; in assay [12] it was 49.9%. For the same compound, the growth is 21% in assay [13]; 38.1% in assay [14]; 24.2% in assay [15]; 5.16% (active) in assay [16]; 68.5% in assay [17]; 24% in [18]. Further, the growth in [19] is 24.2%.

With `COc1ccc(NC2=CC(=O)C(C)=C(C)C2=O)cc1`, the growth in assay [1] is 78.8%; in assay [2] it was 86.4%; in assay [3], 81.2%; in assay [4] it was 156%; in assay [5] it was 96.1%; in assay [6], 93.5%. Besides, the growth in [7] was 84.4%; in assay [20] it was 70.1%; in assay [10] it was 73.3%; in assay [11] it was 79.1%; in [12], 109%; in [13], 43.8%. The growth in assay [15] is 89.3%; in assay [16], 9.94% (active); in assay [17], 110%; in [19] it was 67.5%.

Take `C#Cc1nc(C2=C(C)/C(=N/OCc3ccccc3)CC2)cs1`: the growth is 19.4% in assay [1]; 66.6% in assay [2]; -93.8% (active) in [3]; 158% in assay [4]; 0.823% (active) in [5]; -20.1% (active) in assay [6]. Also, the growth in assay [20] was -30.2% (active); in assay [8] it was 60.7%; in [9], -52.4% (active); in assay [10], -44.1% (active); in assay [11], 21.2%; in assay [12], 54.6%. Also, the growth in assay [13] is 16.7%; in [14] it was -22.3% (active); in [15] it was -68.3% (active); in assay [16], 74.2%; in assay [17] it was 70.9%; in assay [18] it was -3.32% (active). Besides, the growth in assay [19] was 67.5%.

As for `NS(=O)(=O)c1ccc(Nc2nc(Nc3ccccc3)nc(-n3nc(-c4ccccc4)cc3-c3ccccc3)n2)cc1`, the growth was 40.3% in [1]; 41.2% in [2]; 29.1% in [3]; 108% in assay [4]; 15.3% in assay [5]; 21% in assay [6]. In addition, the growth in assay [20] is 10.7%; in assay [8], 4.14% (active); in [9], 0.684% (active); in assay [10], 6.63% (active); in assay [11], 40%; in assay [12], 78.1%. Moreover, the growth in assay [13] is 37.9%; in assay [14], 65.8%; in assay [15], 25.6%; in assay [16], 31.5%; in assay [17], 64.6%; in assay [18] it was 45%. Moreover, the growth in assay [19] is 36.9%.

In the case of `CN1CCc2c(sc3ncnc(N/N=C/c4ccc(Cl)c(Cl)c4)c23)C1`, the growth was 60.8% in [1]; 81.2% in [2]; 29.7% in assay [3]; 137% in assay [4]; -84.7% (active) in assay [5]; 10.6% in assay [6]. In addition, the growth in [20] is 8.1% (active); in assay [8] it was 26.6%; in [9], -22.8% (active); in [11] it was 31.8%; in [12], 71.4%; in [13], 20.9%. In addition, the growth was 28.3% in assay [14]; 73.2% in assay [15]; 71.5% in assay [16]; 78.5% in assay [17]; 29.6% in assay [18]; 90.4% in assay [19].

These data come from PubChem BioAssay (NCI).
